Screening results deposited in PubChem by National Center for Advancing Translational Sciences (NCATS).
MARV entry inh: blocks Marburg virus binding to or entry into cells; Potency, µM (highest dose often 37.8 µM), without a hit: at the top dose activity change, negative = inhibition, most hits filed as inhibitors; AID 540276; 1.8% of 300,000 active; Marburg virus pseudotyped entry inhibition, cell reporter; calls by dose curve; tested in HEK293 cells; also: potency is read from the fitted curve at half-maximal effect; % is scaled to controls: 0 for no effect and ±100 for the full control effect
Cycloheximide cs: counter-screen for Shiga toxin inhibitors: cycloheximide protein synthesis inhibition; cell reporter, cycloheximide protein synthesis inhibition counterscreen; max response, %; 12% of 300,000 active; in the data active = max response mostly above about 13%, no sharp cut-off; inactive = mostly below about 14%; also: read at 38.3 µM for the half of the compounds with a filed dose; 0% is about no effect
AMA1-RON2 inh: disrupts binding of P. falciparum AMA1 to RON2; Potency, µM (top dose mostly 58.2 µM), inactives show top-dose activity change, negative = inhibition, most hits filed as inhibitors; 0.2% of 360,000 active; AlphaScreen AMA1-biotinylated RON2 peptide binding; active = well fitted inhibition curve with a large enough effect; inconclusive = small, poorly fitted or top-dose-only effect; inactive = no such curve, though single readings can be large or run the other way;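 also: potency is read from the fitted curve at half-maximal effect; 0% = vehicle wells and -100% = peptide control; nearly all actives have a fitted effect of over 45% in size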
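AMA1 (3D7) with his tag at 25 nM final met compounds first, then biotinylated RON2 peptide at 25 nM; detection used donor plus acceptor beads, 10 µg/mL apiece, read by AlphaScreen after 30 min at room temperature.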
Shiga inhibitor: blocks Shiga toxin action in Vero cells; Vero cells, Shiga toxin protein synthesis inhibition reporter; inhibition, % at 38.7 µM; 9.2% of 290,000 active; AID 2315; in the data active = inhibition mostly above about 28%, no sharp cut-off; inactive = mostly below about 43%; also: 0% is about no effect
LASV entry inh: Lassa virus entry inhibition; 1.2% of 300,000 active; Lassa virus pseudotype entry inhibition, cell reporter; Potency, µM (highest dose often 37.9 µM), without a hit: at the highest dose activity change, negative = inhibition, most hits filed as inhibitors; calls by dose curve; tested in HEK293 cells; also: potency is read from the fitted curve at half-maximal effect; % is scaled to controls: 0 for no effect and ±100 for the full control effect; nearly all actives have a fitted effect of over 50% in size
The depositor's hits bear a star; ? = inconclusive; / = no result given; + = active, no number; [ ] = dose if it differs, or a comment. The full list was thinned out, with hits kept by preference.

SMILES	MARV entry inh	Cycloheximide cs	AMA1-RON2 inh	Shiga inhibitor	LASV entry inh
COC(=O)C1=C(C)N=C2S[C@H](C)C(=O)N2[C@@H]1/C=C\c1ccccc1OC	2%	/	/	/	/
CSc1nc(N)nc2c1ncn2CC(=O)N1CCN(Cc2c(C)cc(C)cc2C)CC1	/	/	2%	/	/
CCOc1ccc(S(=O)(=O)N2CCC(C(=O)NC3CCCC3)CC2)cc1	0%	-3	11%	-8	0%
COc1nc(-c2ccccc2)nnc1-c1ccccc1	?	41*	-1%	85*	?
Cc1ccccc1NC(=O)c1c(NC(=O)C(C)Oc2cccc(Cl)c2)sc2c1CCCC2 (stereo not given)	/	/	/	/	-3%[46.1 µM]
CN(Cc1ccccc1F)C(=O)CCNC(=O)c1ccc(C(C)(C)C)cc1	/	/	-4%	/	/
CCn1cc(CN2CCC(n3nccc3NC(=O)c3ccc4c(c3)OCO4)CC2)c(C)n1	-7%	7	2%	-11	1%
O=C(c1ccco1)N1N=C(c2ccc(Br)cc2)CC1(O)C(F)(F)F (stereo not given)	10µM*	-1	20%	-3	?
CCC(=O)Nc1cccc(C(=O)/C=C/c2ccc(F)cc2)c1	15µM*	17*	0%	26	?
COc1ccc(CCC(=O)Nc2nc3c(s2)CN(C)CC3)cc1OC	-8%	-4	6%	-18	-4%
CCN(CC)C(NC(=O)c1ccccc1)C(=O)c1ccccc1 (stereo not given)	0%	55*	0%	40	7%
O=C(Nc1ccc2c(c1)OCCO2)N1CCN(c2ccccc2)CC1	-15%	20*	4%	47*	7%
Cc1ccc2nc(C(F)C(F)(F)F)[nH]c2c1 (stereo not given)	5%[46.1 µM]	22*	12%	44*	-1%[46.1 µM]
CC1CCN(C(=O)CN2CCSc3ccc(S(=O)(=O)N(C)C)cc32)CC1	/	/	/	/	0%[46.1 µM]
CN(/N=C/c1ccncc1)c1cnc2ccccc2n1	2%	48*	20%	75*	?
COc1ccc(OC)c(Nc2nc(-c3cccs3)cs2)c1	-1%	23*	-16%	17	8%
COC1=C(OC)C(=O)C(Sc2ccc3ccccc3c2)=CC1=O	?	/	13µM*	/	?
CCCCCNC(=O)c1ccc2c(=O)n(CCc3ccccc3)c(=O)[nH]c2c1	-2%[46.1 µM]	/	/	/	-1%[46.1 µM]
Cc1ccccc1CN1C(=O)c2ccccc2S1(=O)=O	-1%[46.1 µM]	0	0%	-6	5%[46.1 µM]
COc1ccc(NC(=O)COc2cc(O)c3c(c2)OC(C)(C)CC3=O)cc1	/	-1	-2%	-1	/
COc1cccc(CNC(=O)N2CCN(S(=O)(=O)c3ccc(C)cc3)CC2)c1	13%[46.1 µM]	2	-8%	-5	/
COc1ccc(NS(=O)(=O)c2ccc(O)c(NC(=O)c3cc4c(C)nn(-c5ccc(F)cc5)c4s3)c2)cc1	?	-5	0%	-15	-5%
COc1cccc(C(=O)Nc2ccc(C(=O)OCc3cc(=O)n4nc(C5CC5)sc4n3)cc2)c1	/	/	/	/	14%[46.1 µM]
CN(C)S(=O)(=O)c1cccc(C(=O)NCCc2ccccc2)c1	?	48*	3%	72*	?
COc1ccc(NC(=O)COC(=O)C2CC3C=CC2C3)cc1 (stereo not given)	25%	20*	-5%	42*	-14%
SMILES	MARV entry inh	Cycloheximide cs	AMA1-RON2 inh	Shiga inhibitor	LASV entry inh
O=C1c2ccccc2C(=O)N1Cc1cnc(N2CCN(c3ccccc3)CC2)s1	?	1	-3%	-13	-13%[46.1 µM]
Nc1ncnc(N)c1N=Nc1ccccc1	5µM*	0	-1%	-10	?
CCN1CCCC1CNC(=O)c1ccc(Sc2ccc(F)cc2)c([N+](=O)[O-])c1 (stereo not given)	6.3µM*	-1	11%	-6	/
CCn1c(SCC(=O)c2ccccc2)nc2ccccc2c1=O	-16%[46.1 µM]	19	-1%	20	-16%
Cc1ccc2nc3n(c(=O)c2c1)CCCCC3	17%	31*	0%	53*	9%
O=C(NNC(=O)c1ccccc1C(F)(F)F)c1csc(N2CCOCC2)n1	0%	-2	55%	-14	-5%
O=C(NCCNC(=O)c1cccs1)c1ccco1	-21%	-4	19%	32	-2%
N#Cc1c(NC(=O)c2nc3ncccn3n2)sc2c1CCCCC2	?	30*	3%	58*	-30%
COc1ccc(NS(=O)(=O)c2ccc(OC)c(NC(=O)CNC(=O)c3ccc(OC)cc3)c2)cc1	/	/	-9%	/	/
Cc1c(-c2ccccn2)c(=O)[nH]n1-c1ccc(F)cc1	8.9µM*	28*	17%	58	-27%[46.1 µM]
Cc1cccc2nc(COc3ccc4ccccc4c3Br)cn12	10µM*	46*	-14%	48*	?
Nc1ccc2nc(-c3ccccn3)[nH]c2c1	?	29*	?	53*	?
CCOc1ccccc1N1CCN(C(=O)c2ccc3c(c2)OCO3)CC1	?	-2	-5%	-29	-3%
CCOC(=O)c1ccc(-c2nnc(-c3ccc(Cl)cc3Cl)o2)cc1	5%	9.6*	0%	22	?
Cc1cccc(C)c1OCc1cc(C(=O)NCc2cn(C)nc2C)no1	-6%	13*	13%	8	-25%
COc1cccc(C(=O)Nc2nc(-c3nnn(-c4cccc(Cl)c4C)c3C)ns2)c1	/	/	/	/	3%[46.1 µM]
O=C(Nc1ccc(Cl)cc1)c1ccc2snnc2c1	/	37*	-1%	38*	/
COc1ccc(Cl)cc1NC(=O)C1Cc2cc(S(=O)(=O)N3CCCC3)ccc2N1C(C)=O (stereo not given)	?	4	-3%	-10	-27%[46.1 µM]
COc1cn(CC(=O)Nc2ccc(F)cc2)c(CN2CCCCC2)cc1=O	/	/	/	/	-14%[46.1 µM]
COc1cccc(NC(=O)Nc2cccc(C)n2)c1	4%[46.1 µM]	53*	-2%	92*	?
COc1ccccc1-c1cccc(-c2nc(C(=O)Nc3nccs3)cc3c2[C@H](CCO)N(C(C)=O)C3)c1	/	/	86%	/	/
CCOc1ccc(C(=O)N/N=C/c2c(C)[nH]c(=O)[nH]c2=O)cc1	-7%	8	/	16	/
CC(COc1ccc(C(C)C)cc1)NC(=O)c1ccc(Br)o1 (stereo not given)	/	-1	/	-5	/
CCOc1ccccc1-c1c2cc(O)c(=O)cc-2oc2cc(O)c(O)cc12	?	-3	?	6	?
Cc1ccc(CSc2nc3ncccc3[nH]2)cc1	?	20*	5%	64*	?
SMILES	MARV entry inh	Cycloheximide cs	AMA1-RON2 inh	Shiga inhibitor	LASV entry inh
CSc1nnc(C(C)(C)C)c(=O)n1N/C=C1\C(=O)CCC2=C1CCCC2	3%[46.1 µM]	/	/	/	/
CC(=O)c1sc(N/N=C\c2ccc(Br)cc2)nc1C	-1%	72*	27%[11.6 µM]	+	?
COc1ccccc1CNC(=O)c1nn(C)c2c1CS(=O)(=O)c1ccccc1-2	-7%[46.1 µM]	7	-8%	-4	-24%[46.1 µM]
O=C(Nc1cccnc1)c1cc(-c2ccccc2)on1	-12%	13	2%	23	5%
NC(=O)c1cc2ccc(O)cc2oc1=Nc1ccccc1	-3%	63*	-4%	50*	?
Cc1ccc(-c2nnn(CCC(=O)N3CCCCC3C)n2)cc1 (stereo not given)	7%	17*	0%	73*	13%
Cc1ccc(O)c(Nc2c3ccccc3nc3ccccc23)c1	?	21*	?	33*	?
CN(CC(=O)N1CCN(c2ccc(F)cc2)CC1)S(=O)(=O)c1ccc(F)cc1	-18%	14	8%	33*	-3%
CCCCNC(=O)C1C(c2ccc(OC)cc2)=Nc2ccccc2N1C(=O)c1cccnc1 (stereo not given)	/	/	-11%	/	/
COc1cccc(CNC(=O)COC(=O)c2ccc(Cl)s2)c1	?	/	?	/	0%[46.1 µM]
Cc1ccc(-c2nc3ccsc3c(=O)[nH]2)cc1	?	42*	14%	103*	?
COc1cc(-c2nnc(SCC(=O)N(C)C3CCS(=O)(=O)C3)o2)cc(OC)c1OC (stereo not given)	9%[46.1 µM]	2	-10%	-5	-21%
